# Biological target: T1, ETV2 (Homo sapiens, UniProt O00321 1-342)
# T1 sequence: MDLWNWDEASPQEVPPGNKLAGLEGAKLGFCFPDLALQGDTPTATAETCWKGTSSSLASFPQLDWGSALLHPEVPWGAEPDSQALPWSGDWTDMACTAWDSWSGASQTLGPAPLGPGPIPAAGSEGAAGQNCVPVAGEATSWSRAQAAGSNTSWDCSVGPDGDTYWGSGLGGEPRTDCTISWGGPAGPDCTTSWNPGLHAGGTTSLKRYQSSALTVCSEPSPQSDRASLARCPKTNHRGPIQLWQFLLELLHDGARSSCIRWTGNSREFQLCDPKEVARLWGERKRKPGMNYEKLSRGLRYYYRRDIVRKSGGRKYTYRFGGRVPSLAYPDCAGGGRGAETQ
# Assay: DAPPL (digital affinity profiling via proximity ligation, sequencing); 10 mM Tris-HCl pH 7.5, 50 mM NaCl, 1 mM DTT, 4% glycerol, room temperature, 30 min; GST-TFs on glutathione beads, 16-mer random dsDNA library, 0.1% formaldehyde crosslink after washing; high values mean tight binding
# Details: protein: recombinant; tags: N-terminal GST; dsDNA, one strand shown
# Method in brief: (§1)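 Binding signal is defined as a hexamer's read frequency for one factor over its frequency for the tag-only sample. To obtain reads, GST-fused human transcription factors were expressed in yeast, captured on glutathione beads, barcoded with DNA and pooled with that sample. Pools met 200 nmole of a 16-mer random double-stranded DNA library in Tris/NaCl/DTT/glycerol buffer for 30 min at room temperature before washing, 0.1% formaldehyde crosslinking, proximity ligation (BsaI/T4 ligase, 1 h, 37 °C), PCR and Illumina NextSeq500 sequencing.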
row,Sequence,binding signal
1,AAAGGC,"1.04 fold enrichment (6-mer frequency, TF over GST control)"
2,TAGGCA,"1.19 fold enrichment (6-mer frequency, TF over GST control)"
3,GCCCTG,"1 fold enrichment (6-mer frequency, TF over GST control)"
4,ATCACG,"1.07 fold enrichment (6-mer frequency, TF over GST control)"
5,CCTAGG,"1.03 fold enrichment (6-mer frequency, TF over GST control)"
6,CAGCTC,"1.02 fold enrichment (6-mer frequency, TF over GST control)"
7,GTGTCT,"1.15 fold enrichment (6-mer frequency, TF over GST control)"
8,ACGCGC,"1.08 fold enrichment (6-mer frequency, TF over GST control)"
9,ACCTGT,"1.04 fold enrichment (6-mer frequency, TF over GST control)"

# Biological target: T2, ELF3 (Homo sapiens, UniProt P78545 1-371)
# T2 sequence: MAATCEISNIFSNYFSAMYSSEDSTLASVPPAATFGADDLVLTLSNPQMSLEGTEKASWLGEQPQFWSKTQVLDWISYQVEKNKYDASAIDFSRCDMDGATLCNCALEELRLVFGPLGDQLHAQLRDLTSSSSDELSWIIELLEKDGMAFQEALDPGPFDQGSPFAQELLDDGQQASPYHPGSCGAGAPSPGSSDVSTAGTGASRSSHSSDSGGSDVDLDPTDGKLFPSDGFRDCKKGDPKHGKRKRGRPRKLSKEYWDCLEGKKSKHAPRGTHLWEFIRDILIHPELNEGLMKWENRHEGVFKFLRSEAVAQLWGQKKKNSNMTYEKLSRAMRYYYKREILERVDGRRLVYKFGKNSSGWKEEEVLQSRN
# Assay: as above
# Details: protein: recombinant; tags: N-terminal GST; dsDNA, one strand shown
# Method in brief: as §1
row,Sequence,binding signal
1,CTAAGG,"1.02 fold enrichment (6-mer frequency, TF over GST control)"
2,ACATGA,"1.03 fold enrichment (6-mer frequency, TF over GST control)"
3,AACGCG,"1.02 fold enrichment (6-mer frequency, TF over GST control)"
4,ATCACG,"1.01 fold enrichment (6-mer frequency, TF over GST control)"
5,TGGTGA,"1.03 fold enrichment (6-mer frequency, TF over GST control)"
6,CAGCTC,"1.04 fold enrichment (6-mer frequency, TF over GST control)"
7,GTATGA,"1.02 fold enrichment (6-mer frequency, TF over GST control)"
8,GTGTCT,"1 fold enrichment (6-mer frequency, TF over GST control)"
9,GTGGCC,"1.09 fold enrichment (6-mer frequency, TF over GST control)"

# Biological target: CRX (Homo sapiens, UniProt O43186 1-299)
# Assay: as above
# Details: protein: recombinant; tags: N-terminal GST; dsDNA, one strand shown
# Method in brief: as §1
# CRX, sequence (O43186 whole entry): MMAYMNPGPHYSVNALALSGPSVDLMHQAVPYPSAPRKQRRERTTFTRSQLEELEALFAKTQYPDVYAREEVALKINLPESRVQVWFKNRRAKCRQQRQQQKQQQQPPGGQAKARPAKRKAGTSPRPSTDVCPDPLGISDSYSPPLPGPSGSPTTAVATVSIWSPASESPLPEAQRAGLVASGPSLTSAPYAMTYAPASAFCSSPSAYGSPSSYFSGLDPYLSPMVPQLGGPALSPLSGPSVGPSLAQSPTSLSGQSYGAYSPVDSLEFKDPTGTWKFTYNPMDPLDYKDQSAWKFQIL
row,Sequence,binding signal
1,AAAGGC,"1.03 fold enrichment (6-mer frequency, TF over GST control)"
2,CTAAGG,"1.12 fold enrichment (6-mer frequency, TF over GST control)"
3,TAGGCA,"1.08 fold enrichment (6-mer frequency, TF over GST control)"

# Biological target: ETV1 (Homo sapiens, UniProt P50549 1-477)
# Assay: as above
# Details: protein: recombinant; tags: N-terminal GST; dsDNA, one strand shown
# Method in brief: as §1
# ETV1, sequence (P50549 whole entry): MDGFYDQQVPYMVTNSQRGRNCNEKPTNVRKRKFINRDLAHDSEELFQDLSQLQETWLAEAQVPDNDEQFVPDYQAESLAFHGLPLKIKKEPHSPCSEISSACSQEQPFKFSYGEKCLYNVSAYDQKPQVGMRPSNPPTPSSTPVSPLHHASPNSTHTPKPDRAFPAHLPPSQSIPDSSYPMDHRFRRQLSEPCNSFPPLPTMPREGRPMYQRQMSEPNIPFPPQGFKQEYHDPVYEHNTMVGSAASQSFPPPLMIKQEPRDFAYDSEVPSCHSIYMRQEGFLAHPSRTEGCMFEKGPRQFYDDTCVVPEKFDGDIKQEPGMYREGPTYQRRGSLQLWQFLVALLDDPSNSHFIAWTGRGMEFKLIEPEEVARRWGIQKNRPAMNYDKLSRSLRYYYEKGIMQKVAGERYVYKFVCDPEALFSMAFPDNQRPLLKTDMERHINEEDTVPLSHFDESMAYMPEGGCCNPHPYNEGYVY
row,Sequence,binding signal
1,CTAAGG,"1.01 fold enrichment (6-mer frequency, TF over GST control)"
2,CGCCAC,"1.06 fold enrichment (6-mer frequency, TF over GST control)"
3,AACGCG,"1.04 fold enrichment (6-mer frequency, TF over GST control)"
4,ATCACG,"1.02 fold enrichment (6-mer frequency, TF over GST control)"
5,CCTAGG,"1.02 fold enrichment (6-mer frequency, TF over GST control)"
6,CAGCTC,"1.08 fold enrichment (6-mer frequency, TF over GST control)"
7,GTGTCT,"1.09 fold enrichment (6-mer frequency, TF over GST control)"
8,ACCTGT,"1.02 fold enrichment (6-mer frequency, TF over GST control)"

# Biological target: T3, ERF (Homo sapiens, UniProt P50548 1-548)
# T3 sequence: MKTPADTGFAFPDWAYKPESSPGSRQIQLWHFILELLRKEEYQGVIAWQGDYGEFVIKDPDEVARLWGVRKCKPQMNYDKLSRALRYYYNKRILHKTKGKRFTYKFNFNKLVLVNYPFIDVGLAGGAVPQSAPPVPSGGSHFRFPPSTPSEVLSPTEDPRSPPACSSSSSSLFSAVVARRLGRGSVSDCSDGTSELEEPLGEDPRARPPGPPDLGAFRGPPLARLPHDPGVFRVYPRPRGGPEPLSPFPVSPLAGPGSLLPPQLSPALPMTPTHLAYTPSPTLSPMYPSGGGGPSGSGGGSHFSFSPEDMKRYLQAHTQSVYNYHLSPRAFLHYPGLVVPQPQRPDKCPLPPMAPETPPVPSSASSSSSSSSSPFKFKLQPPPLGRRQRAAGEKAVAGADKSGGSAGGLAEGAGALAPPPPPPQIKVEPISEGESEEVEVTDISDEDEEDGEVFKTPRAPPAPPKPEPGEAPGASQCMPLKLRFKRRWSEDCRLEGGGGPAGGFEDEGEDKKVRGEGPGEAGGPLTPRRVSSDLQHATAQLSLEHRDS
# Assay: as above
# Details: protein: recombinant; tags: N-terminal GST; dsDNA, one strand shown
# Method in brief: as §1
row,Sequence,binding signal
1,CATATG,"1.06 fold enrichment (6-mer frequency, TF over GST control)"
2,GTATTG,"1 fold enrichment (6-mer frequency, TF over GST control)"
3,ATCACG,"1.07 fold enrichment (6-mer frequency, TF over GST control)"
4,ATTGTG,"1.06 fold enrichment (6-mer frequency, TF over GST control)"
5,CAGCTC,"1.05 fold enrichment (6-mer frequency, TF over GST control)"
6,GTGTCT,"1.06 fold enrichment (6-mer frequency, TF over GST control)"
7,ACCTGT,"1.08 fold enrichment (6-mer frequency, TF over GST control)"

# — paper PMC7862700, “An all-to-all approach to the identification of sequence-specific readers for epigenetic DNA modifications on cytosine”
